This note sets out measurements from paper PMC5540273 (PLoS ONE, 2017).
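Further: kd values determined as follow-up on hits from a single-replicate KINOMEscan panel screen.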

For one assay, the system named is T1, CDC2L5.
T1 construct: gene CDK13
In general, Kd refers to the concentration at which binding is half-saturated. Low values mean higher affinity, high ones lower affinity. Consider `COc1ccc(CSc2nnc(-c3ccc4c(c3)CCO4)o2)cc1`, for which the Kd was above 10000 nM.

For the compound `CCn1c(-c2c(N)noc2C)nc2cnccc21` [SB-737856], the Kd was above 10000 nM. In turn, `CCn1c(-c2ccccc2)nc2cnccc21` [SB-733416] showed a Kd above 10000 nM.

Another assay has as its system T2, CDK11.
T2 construct: gene CDK19
The compound `O=c1cc(N2CCOCC2)nc2n(Cc3cccc(Cl)c3Cl)c3ccccc3n12` [GSK2299009] came in with a Kd above 10000 nM.

`CC(=O)c1cccc(NC(=O)NC2CCN(c3ccnc(Nc4ccc(F)cc4)n3)C2)c1` (centres unmarked) [GSK1379710] returned a Kd of 2000 nM. The same measure, in the same setting: the value for `Cc1cnc(N)c(/C=C/c2cncc(C(=O)NCCc3ccc(Cl)cc3Cl)c2)c1.Cl` [GSK190937] was 410 nM. `Nc1ncnc2occ(-c3ccc4c(c3)CCN4C(=O)Cc3cc(F)ccc3F)c12` [GSK2645446] registered a Kd of 1100 nM.

Another assay concerns CDK4-cyclinD1.
For the compound `CC(=O)c1c(C)c2cnc(Nc3ccn(C)n3)nc2n(C2CCCC2)c1=O`, binding was characterised by a dissociation constant (Kd) of 23 nM. Same read-out and setting: with `CC(=O)c1c(C)c2cnc(Nc3ccc(N4CCNCC4)cn3)nc2n(C2CCCC2)c1=O` the figure was 1.3 nM; with `CC(C)c1ccc(O)cc1Nc1ccnc2ccc(C(F)(F)F)cc12` [GW482059], above 10000 nM.

The next assay deals with CDK4-cyclinD3.
On to `CCc1ccc(-c2ccc3c(c2)-c2n[nH]cc2S(=O)(=O)N3C)cc1`, for which the Kd is above 10000 nM.

`CC(=O)c1c(C)c2cnc(Nc3ccn(C)n3)nc2n(C2CCCC2)c1=O`: the Kd amounted to 9.9 nM. On the same count and under the same terms, with `CC(=O)c1c(C)c2cnc(Nc3ccc(N4CCNCC4)cn3)nc2n(C2CCCC2)c1=O` the figure was 0.62 nM.

In a further assay the test system is CDK4.
`COc1nccc(-c2c(-c3ccc(F)cc3)ncn2CCCN2CCOCC2)n1` [SB-282852] yielded a Kd above 10000 nM. On the same count and under the same terms, with `O=C(Nc1n[nH]c2cc(-c3ccsc3)ccc12)C1CC1` [SB-732932] the figure was above 10000 nM; with `CNc1nc(-c2ccc3c(N)n[nH]c3c2)cc(N2C[C@@H](C(=O)NC3CCCCC3)OC[C@H]2C)n1` [GSK2375584], above 10000 nM. In turn, `O=C1NC(=O)C(c2ccc(Cl)cc2)=C1Nc1cccc(Cl)c1` [SB-317651] returned a dissociation constant (Kd) above 10000 nM.
